Data as given in PubChem BioAssay (NCATS).
Inconclusive results are not listed. Activity calls are given as the source filed them. The call rests on the fitted dose curve; in most records, active means well fitted inhibition curve with a large enough effect; inconclusive means small, poorly fitted or top-dose-only effect; inactive means flat fitted curve, though single readings scatter.

Legend:
Assay in all cases: qHTS profiling for inhibitors of Plasmodium falciparum proliferation (AID 504749); further: nearly all actives have a fitted effect of over 60% in size
Settings in all cases: P. falciparum in erythrocytes, SYBR Green DNA, 72 h; series mostly up to 28.7 µM
CP266 = test system: CP266
Outline: (§1)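 In a 72 h erythrocytic culture (37 C, humidified, 5% CO2) at 2.5% hematocrit and 0.3% starting parasitemia, compounds were tested; SYBR Green I in detergent lysis buffer stained parasite DNA overnight.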

CP268 = test system: CP268
Outline: as §1

CP269 = test system: CP269
Outline: as §1

CP286 = test system: CP286
Outline: as §1

CP291 = test system: CP291
Outline: as §1

CP297 = test system: CP297
Outline: as §1

CP305 = test system: CP305
Outline: as §1

CP315 = test system: CP315
Outline: as §1

CP325 = test system: CP325
Outline: as §1

CP329 = test system: CP329
Outline: as §1

Measured: Potency

CN[C@@H]1[C@H](O[C@H]2[C@H](O[C@H]3[C@H](O)[C@@H](O)[C@H](N=C(N)N)[C@@H](O)[C@@H]3N=C(N)N)O[C@@H](C)[C@]2(O)C=O)O[C@@H](CO)[C@H](O)[C@H]1O
inactive: CP266 | CP268 | CP269 | CP286 | CP291 | CP297 | CP305 | CP315 | CP325 | CP329

Cc1cc(C)c(NC(=O)C[C@H](CC(=O)O)c2cccc3ccccc23)c(C(=O)N2CCC3(CCCC3)CC2)c1
inactive: CP266 | CP268 | CP269 | CP286 | CP291 | CP297 | CP305 | CP315 | CP325 | CP329

CC(C)=CCC/C(C)=C/CC/C(C)=C/CC/C=C(\C)CC/C=C(\C)CCC=C(C)C
inactive: CP266 | CP268 | CP269 | CP286 | CP291 | CP297 | CP305 | CP315 | CP325 | CP329

Nc1ncnc2c1ncn2[C@H]1CC[C@@H](CO)O1
inactive: CP266 | CP268 | CP269 | CP286 | CP291 | CP297 | CP305 | CP315 | CP325 | CP329

CC(=O)N=c1sc(S(N)(=O)=O)nn1C
inactive: CP266 | CP268 | CP269 | CP286 | CP291 | CP297 | CP305 | CP315 | CP325 | CP329

Cn1c(=O)c2c(ncn2CCOC(=O)C(C)(C)Oc2ccc(Cl)cc2)n(C)c1=O
inactive: CP266 | CP268 | CP269 | CP286 | CP291 | CP297 | CP305 | CP315 | CP325 | CP329

CCCCCc1ccc(C)cc1O
inactive: CP266 | CP268 | CP269 | CP286 | CP291 | CP297 | CP305 | CP315 | CP325 | CP329

Cc1cc2nc3c(=O)[nH]c(=O)nc-3n(C[C@H](O)[C@H](O)[C@H](O)COP(=O)(O)OP(=O)(O)OC[C@H]3O[C@@H](n4cnc5c(N)ncnc54)[C@H](O)[C@@H]3O)c2cc1C
inactive: CP266 | CP268 | CP269 | CP286 | CP291 | CP297 | CP305 | CP315 | CP325 | CP329

CCCC(=O)O
inactive: CP266 | CP268 | CP269 | CP286 | CP291 | CP297 | CP305 | CP315 | CP325 | CP329

CCN(CC)CCOc1ccccc1OC
inactive: CP266 | CP268 | CP269 | CP286 | CP291 | CP297 | CP305 | CP315 | CP325 | CP329

C[Se]CC[C@H](N)C(=O)O
inactive: CP266 | CP268 | CP269 | CP286 | CP291 | CP297 | CP305 | CP315 | CP325 | CP329

COC(=O)c1ccccc1O
inactive: CP266 | CP268 | CP269 | CP286 | CP291 | CP297 | CP305 | CP315 | CP325 | CP329

[O]=[Bi][O]C(=O)[O][Bi]=[O]
inactive: CP266 | CP268 | CP269 | CP286 | CP291 | CP297 | CP305 | CP315 | CP325 | CP329

C/C=C/C=C/C(=O)O
inactive: CP266 | CP268 | CP269 | CP286 | CP291 | CP297 | CP305 | CP315 | CP325 | CP329

CCCCCCCCCCCCCCCCCC(=O)OC[C@@H](O)[C@H]1OC[C@H](O)[C@H]1O
inactive: CP266 | CP268 | CP269 | CP286 | CP291 | CP297 | CP305 | CP315 | CP325 | CP329

Nc1ncnc2c1ncn2CCOCP(=O)(O)O
inactive: CP266 | CP268 | CP269 | CP286 | CP291 | CP297 | CP305 | CP315 | CP325 | CP329

CC(C)(COP(=O)(O)OP(=O)(O)OC[C@H]1O[C@@H](n2cnc3c(N)ncnc32)[C@H](O)[C@@H]1OP(=O)(O)O)C(O)C(=O)NCCC(=O)NCCS (stereo partly specified)
inactive: CP266 | CP268 | CP269 | CP286 | CP291 | CP297 | CP305 | CP315 | CP325 | CP329

CC(CNC(=O)c1cccnc1)NC(=O)c1cccnc1 (stereo unspecified)
inactive: CP266 | CP268 | CP269 | CP286 | CP291 | CP297 | CP305 | CP315 | CP325 | CP329

CN1C(=O)OC(C)(C)C1=O
inactive: CP266 | CP268 | CP269 | CP286 | CP291 | CP297 | CP305 | CP315 | CP325 | CP329

CCCCC[C@H](O)/C=C/[C@H]1[C@H](O)CC(=O)[C@@H]1C/C=C\CCCC(=O)O
inactive: CP266 | CP268 | CP269 | CP286 | CP291 | CP297 | CP305 | CP315 | CP325 | CP329

CCCCCCCCCCCCCCCCCC[N+](C)(C)CCC[Si](OC)(OC)OC
inactive: CP266 | CP268 | CP269 | CP286 | CP291 | CP297 | CP305 | CP315 | CP325 | CP329

CCCCC[C@H](O)/C=C/[C@@H]1[C@H]2C/C(=C/CCCC(=O)O)O[C@H]2C[C@H]1O
inactive: CP266 | CP268 | CP269 | CP286 | CP291 | CP297 | CP305 | CP315 | CP325 | CP329

CCC(C)[C@@H](N)C(=O)O (stereo partly specified)
inactive: CP266 | CP268 | CP269 | CP286 | CP291 | CP297 | CP305 | CP315 | CP325 | CP329

O=C(O)COc1ccc(CCNS(=O)(=O)c2ccccc2)s1
inactive: CP266 | CP268 | CP269 | CP286 | CP291 | CP297 | CP305 | CP315 | CP325 | CP329

CC(C)CCC[C@@H](C)[C@H]1CC[C@H]2[C@@H]3CC=C4C[C@@H](O)CC[C@]4(C)[C@H]3CC[C@]12C
inactive: CP266 | CP268 | CP269 | CP286 | CP291 | CP297 | CP305 | CP315 | CP325 | CP329

O=C(O)/C=C/c1ccccc1
inactive: CP266 | CP268 | CP269 | CP286 | CP291 | CP297 | CP305 | CP315 | CP325 | CP329

CN(C)c1ccc(C(=C2C=CC(=[N+](C)C)C=C2)c2c(O)c(S(=O)(=O)[O-])cc3cc(S(=O)(=O)O)ccc23)cc1
inactive: CP266 | CP268 | CP269 | CP286 | CP291 | CP297 | CP305 | CP315 | CP325 | CP329

N=C(N)n1cccn1
inactive: CP266 | CP268 | CP269 | CP286 | CP291 | CP297 | CP305 | CP315 | CP325 | CP329

Cc1ncc(C[n+]2csc(CCOP(=O)(O)O)c2C)c(N)n1
inactive: CP266 | CP268 | CP269 | CP286 | CP291 | CP297 | CP305 | CP315 | CP325 | CP329

CNC(=O)C[C@@H](N)C(=O)N[C@@H](C(=O)N[C@@H]1C(=O)N2[C@@H]1SC(C)(C)[C@@H]2C(=O)O)c1ccc(O)cc1
inactive: CP266 | CP268 | CP269 | CP286 | CP291 | CP297 | CP305 | CP315 | CP325 | CP329

Cc1ccc(S(=O)(=O)NCl)cc1
inactive: CP266 | CP268 | CP269 | CP286 | CP291 | CP297 | CP305 | CP315 | CP325 | CP329

CC/C(=C(/CC)c1ccc(OP(=O)(O)O)cc1)c1ccc(OP(=O)(O)O)cc1
inactive: CP266 | CP268 | CP269 | CP286 | CP291 | CP297 | CP305 | CP315 | CP325 | CP329

CC(C)(C)CC(C)(C)c1cc(Cc2cc(C(C)(C)CC(C)(C)C)cc(-n3nc4ccccc4n3)c2O)c(O)c(-n2nc3ccccc3n2)c1
inactive: CP266 | CP268 | CP269 | CP286 | CP291 | CP297 | CP305 | CP315 | CP325 | CP329

CC1CCCCN1CCCOC(=O)c1ccccc1 (stereo unspecified)
inactive: CP266 | CP268 | CP269 | CP286 | CP291 | CP297 | CP305 | CP315 | CP325 | CP329

CCCCCCCCCCCCOCCCN
inactive: CP266 | CP268 | CP269 | CP286 | CP291 | CP297 | CP305 | CP315 | CP325 | CP329

Cc1ncc[nH]1
inactive: CP266 | CP268 | CP269 | CP286 | CP291 | CP297 | CP305 | CP325 | CP329

CCN(CC)CCC(=O)N1c2ccccc2Sc2ccc(C(F)(F)F)cc21
inactive: CP266 | CP268 | CP269 | CP286 | CP297 | CP305 | CP315 | CP325 | CP329

O[C@@H]([C@H](O)[C@H](O)CBr)[C@H](O)CBr
inactive: CP266 | CP268 | CP269 | CP286 | CP291 | CP297 | CP305 | CP315 | CP325 | CP329

CCOC(C)OCC
inactive: CP266 | CP268 | CP269 | CP286 | CP291 | CP297 | CP305 | CP315 | CP325 | CP329

O=C(NNCS(=O)(=O)O)c1ccncc1
inactive: CP266 | CP268 | CP269 | CP286 | CP291 | CP297 | CP305 | CP315 | CP325 | CP329

O=C(CCCN1CCN2CCCC2C1)c1ccc(F)cc1 (stereo unspecified)
inactive: CP266 | CP268 | CP269 | CP286 | CP291 | CP305 | CP315 | CP325 | CP329

CC(=O)Nc1ccc(OC(C)=O)cc1
inactive: CP266 | CP268 | CP269 | CP286 | CP291 | CP297 | CP305 | CP315 | CP325 | CP329

NC(=O)Oc1ccc(Cc2ccccc2)cc1
inactive: CP266 | CP268 | CP269 | CP286 | CP297 | CP305 | CP315 | CP325 | CP329
